Inconclusive results are not listed. Unmarked numbers belong to inactive results. Calls come from the whole dose curve; as a rule, active = well fitted inhibition curve with a large enough effect; inconclusive = small, poorly fitted or top-dose-only effect; inactive = flat fitted curve, though single readings scatter.
% is set by controls: 0 for no effect and ±100 for the full control effect.

This assay has as its system HEK293. The assay is described as follows: Cytotoxic Profiling of Annotated Libraries Using Quantitative High-Throughput Screening (AID 1296008). Note: nearly all actives have a fitted effect of over 60% in size. The settings on record: Five cell lines viability, CellTiter-Glo ATP luminescence, 48-72 h; max response: active compounds read low. In short, it runs like this:
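Compounds were pin-transferred onto cells and incubated 48 or 72 hr at 37 degree Celsius, 95% humidity. CellTiter-Glo was added, plates sat 10 min at room temperature, then ATP-coupled luminescence was imaged as the viability read-out.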
As for `COc1cccc(OC)c1-c1ccc(C[C@H](NC(=O)c2c(Cl)cccc2Cl)C(=O)O)cc1`, the max response is -9.99%.

For the molecule `Nc1ncnc2c1c(COc1cccc(Cl)c1)nn2C1CCOCC1`, the max response is -4.69%.

On to `C=C1CC/C=C(/C(=O)O)CCC2C1CC2(C)C` (stereo not drawn), for which the max response is -4.76%.

For the molecule `COC(=O)C1=CO[C@@H](O[C@@H]2O[C@H](CO)[C@@H](O)[C@H](O)[C@H]2O)[C@@H]2[C@@H](C)[C@@H](O)C(O)[C@H]12` (stereo partly drawn), the max response was -12.7%.

On to `C=C1C(=O)O[C@@H]2CC(C)=C([C@@H](C)CCCOC(C)=O)[C@@H](O)[C@H]12`, for which the max response is 1.32%.

`O=C(C[C@@H]1C(C(=O)O)=CO[C@@H](O[C@@H]2O[C@H](CO)[C@@H](O)[C@H](O)[C@H]2O)/C1=C\CO)OCCc1ccc(O)c(O)c1`: the max response is 2.23%.

For the molecule `C/C1=C\CC(C)(C)/C=C/C/C(C(=O)O)=C/CC1`, the max response is -13.3%.

Regarding `OC[C@H]1O[C@@H](OCc2ccccc2)[C@H](O[C@@H]2OC[C@@H](O)[C@H](O)[C@H]2O)[C@@H](O)[C@@H]1O`, the max response is 0.407%.

With `COc1cc(/C=C/C(=O)O)ccc1O[C@@H]1O[C@H](CO)[C@@H](O)[C@H](O)[C@H]1O[C@@H]1OC[C@](O)(CO)[C@H]1O`, the max response was -3.47%.

Consider `COC(=O)C1(C)CCCC2(C)c3ccc(C(C)C)cc3C(O)C(O)C12` (stereo not drawn), for which the max response was -25.7%.

For the molecule `O=C(O)CC(CCc1ccccc1)OC1OC(CO)C(O)C(O)C1O` (stereo not drawn), the max response is -5.21%.

For the molecule `CC1=C[C@@H]2[C@H]3[C@@H]4O[C@@](C)(CC[C@H]4O)[C@H]3CC(=O)[C@]23C(=O)N[C@@H](CC(C)C)[C@@H]3[C@@H]1C`, the max response is 4.29%.

Turning to `COc1ccc(/C=C/C(=O)O[C@@H]2[C@@H](O[C@@H]3O[C@H](CO)[C@@H](O)[C@H](O)[C@H]3O)[C@@H](O)[C@H](O[C@H]3C4C=CO[C@@H](O[C@@H]5O[C@H](CO)[C@@H](O)[C@H](O)[C@H]5O)C4[C@@]4(CO)O[C@@H]34)O[C@H]2C)cc1` (stereo partly drawn), the max response is -3.69%.

Consider `NCCCCN(Cc1nc2ccccc2[nH]1)[C@H]1CCCc2cccnc21`, for which the max response was -0.584%.

In the case of `COc1cc(/C=C/C(=O)OC[C@H]2O[C@@H](OC3CC(C)=C(C(=O)O)C(C)(C)C3)[C@H](O)[C@@H](O)[C@@H]2O)cc(OC)c1O` (stereo partly drawn), the max response was -1.71%.

For `CC1CCC2(NC1)OC1C(O)C3C4CCC5CC(O[C@@H]6O[C@H](CO)[C@@H](O)[C@H](O)[C@H]6O[C@@H]6O[C@@H](C)[C@H](O)[C@@H](O)[C@H]6O)CCC5(C)C4CCC3(C)C1C2C` (stereo partly drawn), the max response is 2.08%.

As to `O=C(O)CCc1c(C(=O)O)[nH]c2cc(Cl)cc(Cl)c12`, the max response was -7.05%.

For `C=C(C(=O)OC)[C@]12O[C@@](C)(CC[C@@]3(O)/C(=C\C)C(=O)O[C@]3(C)C[C@@H]1OC(=O)C(CO)CN1CCCC1C(=O)O)CC2=O` (stereo partly drawn), the max response was -8.55%.

Regarding `CC(C)c1cc2c(c(O)c1O)[C@@]13CCCC(C)(C)C1[C@@H](O)[C@@H]2OC3=O` (stereo partly drawn), the max response is -8.48%.

As to `CC1CC(O)/C=C/C(O)/C=C\C(=O)O1` (stereo not drawn), the max response is -11.1%.

With `C=C1C(=O)O[C@@H]2C[C@]3(C)[C@@H](CCC(C)=O)[C@@H]3C[C@H]12`, the max response is -12.9%.

For the molecule `C/C(=C\C(=O)C[C@@]12C(=O)O[C@]3(C)CC[C@H]1C[C@H]23)C(N)=O`, the max response is -18.5%.

For the molecule `C=C(COC(=O)CC(C)C)C1Cc2cc(C(C)=O)ccc2O1` (stereo not drawn), the max response is -2.29%.

`CN(C)CCC[C@]1(c2ccc(F)cc2)OCc2cc(C#N)ccc21`: the max response is -1.92%.

As for `C=C1C(OC(C)=O)[C@@]23CCC4[C@](C)(C(=O)O)CCC[C@@]4(C)[C@]2(O)CC[C@H]1C3` (stereo partly drawn), the max response was -3.51%.

As for `CC(=O)OC1C(CO)OC(O[C@H]2[C@H](OC(=O)[C@]34CCC(C)(C)C[C@H]3C3=CCC5[C@@]6(C)CC[C@H](O[C@@H]7O[C@H](C(=O)O)[C@@H](O)[C@H](O[C@@H]8OC[C@@H](O)[C@H](O)[C@H]8O)[C@H]7O[C@@H]7O[C@H](CO)[C@H](O)[C@H](O)[C@H]7O)[C@@](C)(C=O)C6CC[C@@]5(C)[C@]3(C)C[C@H]4O)O[C@H](C)[C@H](OC3OC(C)C(OC4OCC(O)C(O)C4O)C(O)C3O)[C@@H]2O)C(O)C1O` (stereo partly drawn), the max response was -1.35%.

For the molecule `O=C(O)c1cc(C(F)(F)F)ccc1N1CC[C@H](OCc2ccccn2)C1`, the max response is -6.22%.

On to `C/C(=C\CCC(C)(C)O)CCO[C@@H]1O[C@H](CO[C@@H]2O[C@@H](C)[C@H](O)[C@@H](O)[C@H]2O)[C@@H](O)[C@H](O)[C@H]1O`, for which the max response was -3.15%.

As for `O=[N+]([O-])c1cc(Cl)ccc1S(=O)(=O)N1CCN(Cc2ccccc2)CC1`, the max response is -21.3%.

In the case of `CC1(C)C[C@H](O)C[C@@]2(C)[C@H]1[C@H](O)C=C1COC(=O)[C@@]12O`, the max response was 2.99%.

As to `CC(=O)N[C@H]1[C@H](O[C@H]2CC[C@]3(C)C4CC=C5[C@@H]6CC(C)(C)CC[C@]6(C(=O)O)[C@H](O)C[C@@]5(C)[C@]4(C)CC[C@H]3C2(C)C)O[C@H](CO)[C@@H](O)[C@@H]1O` (stereo partly drawn), the max response was -6.92%.

As to `CN[C@H](CNC(=O)N1CCC[C@@H]([C@@H](OCCNC(=O)OC)c2cccc(Cl)c2)C1)C[C@H]1CCCOC1`, the max response is 0.31%.

As to `COc1ccc(CC(=O)NCc2ccccc2-c2ccccc2C(=O)NCCc2cccnc2)cc1`, the max response is -0.81%.

`COc1ccc(Oc2c(Cl)cnn(C3c4ccccc4-c4ccccc43)c2=O)cc1`: the max response is -2.77%.

As for `COCCN1CCC(C(=O)NO)(S(=O)(=O)c2ccc(Oc3ccc(OC(F)(F)F)cc3)cc2)CC1`, the max response is -3.44%.

Consider `CC(=O)O[C@@H]1[C@H](O[C@@H]2OC[C@](O)(CO)[C@H]2O)[C@@H](O[C@@H]2O[C@@H](C)[C@H](O)[C@@H](O[C@@H]3O[C@H](CO)[C@@H](O)[C@H](O)[C@H]3O)[C@H]2O)[C@H](OC(=O)[C@]23CCC(C)(C)C[C@H]2C2=CCC4[C@@]5(C)C[C@H](O)[C@H](O[C@@H]6O[C@H](C(=O)O)[C@@H](O)[C@H](O)[C@H]6O)[C@@](C)(C(=O)O)C5CC[C@@]4(C)[C@]2(C)CC3)O[C@@H]1C` (stereo partly drawn), for which the max response was -7.53%.

`COC(=O)c1ccccc1O[C@@H]1O[C@H](CO[C@@H]2OC[C@@H](O)[C@H](O)[C@H]2O)[C@@H](O)[C@H](O)[C@H]1O`: the max response is 4.14%.

In the case of `C[C@H](O)C(O)(C(=O)OCc1ccccc1NC(=O)CCC(N)C(=O)O)[C@H](C)O` (stereo partly drawn), the max response was -11.8%.

These data come from PubChem BioAssay (NCATS).
